Out of some 310,000 compounds screened, about 18,000 (5.8%) were called active. Entries that show only a call come without a potency. Not shown: some 22% with an inconclusive outcome. Calls come from the whole dose curve; as a rule, active = well fitted inhibition curve with a large enough effect; inconclusive = small, poorly fitted or top-dose-only effect, or another doubt; inactive = no such curve, though single readings can be large or run the other way. Many of the other results were omitted from the sample, so actives are more common in it than they were.
Potency is the fitted concentration of half-maximal effect.

The nature of this assay: Primary qHTS for delayed death inhibitors of the malarial parasite plastid, 48 hour incubation. The following applies: P. falciparum luciferase growth in erythrocytes; series mostly up to 28.7 µM. The source says:
The goal of this screen is to discover new antimalarial compounds that act by inhibiting the development of the apicoplast in the malarial parasite Plasmodium falciparum. The biochemical processes that make this organelle essential for erythrocytic stage parasites are not well understood. However, antibiotics such as azithromycin and tetracycline, which target the apicoplast translational machinery, have a potent antimalarial effect.
We have developed a cell-based assay that measures parasite growth based on the expression of an integrated copy of a firefly luciferase reporter. To detect small molecules that cause this "delayed death" phenotype, erythrocytes infected with the luciferase-expressing parasites were incubated with compounds for either one or two generations, corresponding to 48 and 96 hours, respectively. Compounds that inhibit parasite growth in the second generation, but not the first, should be enriched in antimalarials that target the apicoplast. Growth inhibition is detected by a decrease in luciferase activity.
Assay Provider: David Fidock and Eric Ekland, Columbia University
Keywords: NIH Roadmap, MLPCN, MLI, MLSMR, qHTS, NCGC, qHTS, malaria, luciferase, viability
Four microliters of culture medium (RPMI 1640 with 0.5% w/v Albumax (GIBCO), 24 mM sodium bicarbonate and 10 ug/mL gentamycin) were dispensed by a Multi-drop Combi into white solid 1536-well plates (Grenier) and 23 nL compound was added by a pin tool. Four microliters of infected erythrocytes (2% hematocrit, 0.1% parasitemia final concentration) in culture medium were dispensed and the plates incubated for 48 hours at 37 C in 5% CO2. Two microliters of luciferase detection reagent was added and luminescence was detected by a ViewLux (PerkinElmer) reader.
Regarding `COc1ccc(-c2nnc(SCC(=O)Nc3cccnc3Cl)n2C)cc1`, the Potency entry was “inactive”.
As to `Cc1ccc(NC(=O)CN(C)C(=O)Cn2nnc(-c3ccccc3)n2)cc1`, the Potency entry is “inactive”.
The same measure, in the same setting: next, `COc1ccccc1C(=O)COC(=O)CNS(=O)(=O)c1ccc(NC(C)=O)cc1`: “inactive”; `O=C(Nc1ccc(S(=O)(=O)N2CCCCCC2)cc1)c1c(F)cccc1F`: “inactive”.
Turning to `O=C(NC(=O)c1ccccc1)Nc1ccccc1O`, the activity change, negative = inhibition is -2.78% [at 0.00184 µM] (inactive).
As for `O=C(Nc1ncccc1O)c1ccc(S(=O)(=O)N2CCCCCC2)cc1`, the Potency is 4.15 µM (active).
Take `O=C(Nc1cccc(F)c1)c1ccc(S(=O)(=O)N2CCCC2)cc1`: the Potency entry was “inactive”.
Same read-out and setting: under `O=C(Nc1ncccc1O)c1ccc(C(=O)c2ccccc2)cc1` stands 0.738 µM (active); under `O=C(Nc1ncccc1O)c1ccc(S(=O)(=O)N2CCCC2)cc1`, 3.29 µM (active); under `O=C(N/N=C/c1ccccn1)c1ccc(S(=O)(=O)N2CCCCCC2)cc1`, “inactive”.
Still for that read-out and setting: under `O=C(CNC(=O)c1ccc2ccccc2c1)Nc1ncccc1O` stands “inactive”; under `O=C(Nc1cccnc1)c1cccc(S(=O)(=O)N2CCCC2)c1`, “inactive”.
On the same count and under the same terms, next, `O=C(COc1ccc(Cl)cc1Cl)N/N=C/c1ccccn1`: “inactive”; `CCc1ccc(NC(=O)CCNS(=O)(=O)c2cccs2)cc1`: “inactive”.
In the case of `O=C(CCNC(=O)c1ccccc1)Nc1nc2ccccc2s1`, the Potency result is “inactive”.
Same read-out and setting: under `Cn1cnnc1SCc1nnc(-c2ccccc2Br)o1` stands “inactive”; under `O=C(COc1ccc(Cl)cc1)NC(=S)Nc1ccccc1N1CCOCC1`, “inactive”; under `O=C(CSC1=NS(=O)(=O)c2cc(F)ccc2N1)Nc1ccccc1F`, “inactive”.
In the case of `CC(C)c1ccc(OCC(O)Cn2cnc3ccccc32)cc1` (configuration not stated), the Potency is 11.7 µM (active).
Consider `CCc1ccccc1OCC(=O)Nc1ccc2c(c1)OCCO2`, for which the Potency result was “inactive”.
In the case of `CSc1ccccc1NC(=O)c1ccc2c(c1)CCN2S(C)(=O)=O`, the Potency result was “inactive”.
The same measure, in the same setting: next, `Cc1ncoc1C(=O)NCCC(c1ccccc1)c1ccccc1`: “inactive”.
With `COc1cc(NS(=O)(=O)c2ccc3ccccc3c2)c2ncccc2c1`, the Potency was 4.15 µM (active).
On the same count and under the same terms, next, `Cc1[nH]c2ccccc2c1C(=O)CN1CC(C)CC(C)C1` (configuration not stated): “inactive”.
With `O=c1onc(-c2c(F)cccc2F)n1-c1ccccc1Cl`, the activity change, negative = inhibition was 4.36% [at 0.00184 µM] (inactive).
`Cc1ccccc1OCC(=O)N(Cc1cccc(F)c1)C1CCS(=O)(=O)C1` (configuration not stated): the Potency result was “inactive”.
As for `CCOC(=O)C1CCCN(CCSc2ccc(C)cc2)C1` (configuration not stated), the Potency result is “inactive”.
Regarding `O=C(NC1CCCCC1)c1ccc2c(=O)n(CC3CCCO3)c(=O)[nH]c2c1` (configuration not stated), the Potency result was “inactive”.
Take `O=C(CCC1CCCC1)N=C1SC2CS(=O)(=O)CC2N1Cc1ccccc1` (configuration not stated): the Potency result is “inactive”.
Still for that read-out and setting: under `C#CC(C)(C)NC(=O)c1cnc(-c2ccccc2)nc1-c1ccccc1` stands “inactive”.
Still for that read-out and setting: next, `CC(=O)Oc1ccccc1C1=NN(C(C)=O)C(c2ccccc2)C1` (configuration not stated): “inactive”.
Take `Cc1n[nH]c(=O)n1-c1ccc(Oc2ccccc2)cc1`: the Potency result was “inactive”.
On the same count and under the same terms, next, `CCCC(C)NC(=O)C1CCN(C(=O)C2CC(=O)N(c3ccc(C)cc3)C2)CC1` (configuration not stated): “inactive”; `O=C(CNC(=O)c1ccccc1Br)NNC(=O)c1cccs1`: “inactive”.
For `Cc1c(Cc2ccccc2)c(=O)oc2cc(OCC(N)=O)ccc12`, the Potency was 4.15 µM (active).
In the case of `Cc1ccc(NS(=O)(=O)c2ccc3c(c2)oc(=O)n3C)c(C)c1`, the Potency result is “inactive”.
`COCCC(=O)N1CCC(Oc2ccc(C(=O)NCc3ccon3)cc2)CC1`: the Potency result was “inactive”.
On the same count and under the same terms, under `CCCC(=O)Nc1nnc(-c2ccccc2)o1` stands “inactive”; under `Cc1ccc2[nH]c(=O)c(CC(=O)O)c(-c3ccccc3)c2c1`, “inactive”.
As to `Cc1nc2ccccc2n1CC(O)c1ccccc1` (configuration not stated), the Potency entry was “inactive”.
Same read-out and setting: next, `Cc1cc(NC(=O)CCS(=O)(=O)c2ccc(F)cc2)no1`: “inactive”; `CC(=O)c1ccc(-n2nnnc2SCC(=O)N2CCN(C(=O)c3ccco3)CC2)cc1`: “inactive”; `CN(CC(=O)Nc1cccc(F)c1)C(=O)CC1CCCC1`: “inactive”.
`Cc1ccc(C)c2[nH]c(=O)c(CN(Cc3cccnc3)C(=S)NCc3ccco3)cc12`: the Potency is 9.28 µM (active).
The same measure, in the same setting: next, `COc1cccc(NC(=O)c2ccccc2N(Cc2ccccc2)S(C)(=O)=O)c1`: “inactive”; `CCOC(=O)C1CCN(S(=O)(=O)c2ccc3c(c2)N(C(C)=O)CCO3)CC1`: “inactive”; `CCOc1cccc(=NC2CCCCC2)c2c(C)[nH]c(C)c12`: 2.33 µM (active).
The same measure, in the same setting: next, `Cc1ccc(S(=O)(=O)N2CCC(N3CCCCCC3)CC2)cc1`: “inactive”.
Consider `Cc1cc(C)c(NC(=O)C[N+](C)(C)CC(O)COc2cccc3ccccc23)c(C)c1` (configuration not stated), for which the Potency is 5.22 µM (active).
On the same count and under the same terms, under `CCOC(=O)c1c(C)nc(-c2ccccc2)nc1NC(=O)C(C)C` stands “inactive”.
For `CCOC(=O)c1c(-c2ccc(C)cc2)csc1/N=C(\C)C1=C(O)c2ccccc2C1=O`, the Potency result is “inactive”.
Still for that read-out and setting: next, `CCOC(CNC(=O)C1CCN(S(=O)(=O)c2ccc3nc4c(c(C(=O)O)c3c2)CC(C)CC4)CC1)OCC` (configuration not stated): “inactive”.

(Values after PubChem BioAssay AID504832 (National Center for Advancing Translational Sciences (NCATS), 2011).)
